This is a sample that favours compounds with a hit; in the whole collection about 9.8% have one here.
HPGD block – blocks human HPGD enzyme activity; purified HPGD, NADH fluorescence kinetic, PGE2 substrate; Potency, µM, actives largely listed as inhibitors; actives 4.3% (n = 150,000); active means well fitted inhibition curve with a large enough effect, not every such curve was filed as active; inconclusive means small, poorly fitted or top-dose-only effect, or another doubt; inactive means no such curve, though single readings can be large or run the other way
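NADH formation kinetics: reaction with 30 uM PGE2 and 1 mM NAD+ (final), 20 nM enzyme, Tris-HCl pH 8 with Tween 20, after 15 min compound preincubation at room temperature. Fluorescence change, last versus first of five reads.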
CBFb RUNX1 block – inhibitors of human CBF-beta and RUNX1 interaction; Q01196+Q13951; Potency, µM (doses to about 59.8 µM), hits mostly inhibitors; AlphaScreen CBFb-His/RUNX1-biotin binding, biochemical; 230,000 tested, under 10 active
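Bead-based AlphaScreen assay; binding partners His-tagged CBF-beta and biotinylated RUNX1 at 30 nM each. Compound exposure 15 min after a 20-min protein preincubation; bead step 90 min; all steps at room temperature.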
HTT cytoprotect – cytoprotection in Huntington HTT-Q103 PC12 cell model | Potency, µM (series often up to 56.4 µM), most hits filed as activators | PC12 HTT-Q103 induced, cytoprotection, ATP luminescence, 40 h | actives 0.14% (n = 230,000); further: nearly all actives have a fitted effect of over 45% in size
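Rat PC12, Q103 Htt exon1-GFP fusion, ecdysone promoter; tebufenozide inducer 100 nM final; compound titration; qHTS, 1500 cells/well; ATPlite luminescent read.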
HTT aggregate – mutant huntingtin aggregation inhibition; PC12 HttQ103-GFP aggregates, Acumen cytometry, 40 h; Potency, µM (titrated, usually from 46.1 µM), actives largely listed as inhibitors; actives 1.1% (n = 220,000); further: nearly all actives have a fitted effect of over 60% in size
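Read-out: GFP aggregate count by laser scanning cytometer (488 nm excitation, 500-530 nm emission, 1–25 µm objects >6 SD above background). Cells: PC12, inducible HTTex1-Q103-GFP, 100 nM tebufenozide; compounds titrated.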
JMJD2E inh – blocks human JMJD2E demethylase activity | B2RXH2 | actives 1.6% (n = 230,000) | AID 2147 | JMJD2E catalytic domain, FDH-coupled NADH fluorescence (FDH is formaldehyde dehydrogenase) | Potency, µM (titrated, usually from 57.1 µM), usual class: inhibitors; active means well fitted inhibition curve with a large enough effect, not every such curve was filed as active; inconclusive means small, poorly fitted or top-dose-only effect, or another doubt; inactive means no such curve, though single readings can be large or run the other way; further: nearly all actives have a fitted effect of over 50% in size
ALDH1A1 inh – blocks purified human ALDH1A1 activity; Purified ALDH1A1, NADH fluorescence, propionaldehyde substrate; actives 7.3% (n = 220,000); P00352; Potency, µM (top dose mostly 75.3 µM), hits mostly inhibitors; AID 1030; active means well fitted inhibition curve with a large enough effect, not every such curve was filed as active; inconclusive means small, poorly fitted or top-dose-only effect, or another doubt; inactive means no such curve, though single readings can be large or run the other way
Target sequence (P00352 whole entry, looked up): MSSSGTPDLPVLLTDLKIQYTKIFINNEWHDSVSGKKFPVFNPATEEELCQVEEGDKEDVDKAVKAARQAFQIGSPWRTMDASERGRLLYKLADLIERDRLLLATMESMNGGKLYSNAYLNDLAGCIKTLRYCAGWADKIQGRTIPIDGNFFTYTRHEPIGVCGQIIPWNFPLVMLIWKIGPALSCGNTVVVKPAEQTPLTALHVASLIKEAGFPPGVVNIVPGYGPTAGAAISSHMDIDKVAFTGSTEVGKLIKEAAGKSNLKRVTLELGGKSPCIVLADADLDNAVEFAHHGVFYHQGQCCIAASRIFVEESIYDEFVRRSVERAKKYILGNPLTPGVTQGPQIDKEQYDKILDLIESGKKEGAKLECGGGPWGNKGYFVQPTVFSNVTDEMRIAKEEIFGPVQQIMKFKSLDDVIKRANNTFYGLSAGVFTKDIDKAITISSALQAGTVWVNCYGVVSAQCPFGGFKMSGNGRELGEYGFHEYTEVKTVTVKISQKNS
Each line names hits and unclear results; the compound was inactive in the other large screens. Unless noted, the call rests on the fitted dose curve; in most records, active means well fitted curve in the direction sought with a large enough effect; inconclusive means small, poorly fitted or top-dose-only effect, or another doubt; inactive means no such curve, though single readings can be large; an effect the other way counts as inactive or inconclusive.

CC(C)c1nnc(SCC(=O)N2CCc3ccccc32)n1N	ALDH1A1 inh inconclusive (no result: HPGD block)
COC(=O)c1ccc2c(c1O)C(=O)c1ccccc1C2=O	none
CC1CCN(C(=O)/C=C/c2ccc(C(C)(C)C)cc2)CC1	HPGD block 16µM (no result: HTT cytoprotect)
O=C(CSc1ccc(Cl)cc1)NCc1ccco1	none (no result: HPGD block)
Cc1csc(SCC(=O)Nc2nc(-c3ccccc3)cs2)n1	none
CCOC(=O)Cc1cc(=O)n2[nH]c(C(C)(C)C)cc2n1	JMJD2E inh inconclusive (no result: HPGD block, ALDH1A1 inh)
CCN(CC)C(=O)c1sc2nc(-c3cccs3)cc(-c3cccs3)c2c1N	JMJD2E inh inconclusive, ALDH1A1 inh 20µM (no result: HPGD block)
O=S(=O)(Nc1ccc(S(=O)(=O)Nc2nccs2)cc1)c1ccc2c(c1)OCCO2	HTT aggregate inconclusive, ALDH1A1 inh 13µM
CCOCC(=O)Nc1cc(S(=O)(=O)N2CCOCC2)ccc1N1CCCCC1	JMJD2E inh inconclusive, ALDH1A1 inh 2.82µM (no result: HPGD block)
Cc1cc(C)c(C(=O)COC(=O)c2ccc([N+](=O)[O-])o2)cc1C	ALDH1A1 inh 2µM (no result: HPGD block)
CCC(C)(C)c1ccc(OCCCC[n+]2ccc(C)cc2)c(C(C)(C)CC)c1	HTT aggregate 17.8µM (no result: HPGD block)
O=C(NCc1cc(Br)cc(Br)c1OC(=O)c1ccccc1[N+](=O)[O-])c1ccccc1	HTT aggregate inconclusive (no result: HPGD block)
Clc1nc(Cl)nc(N(c2ccccc2)c2ccccc2)n1	ALDH1A1 inh inconclusive
O=C(NC1CC1)C1=C[C@@H](C2CC2)C[C@@H](OCc2ccc(CO)cc2)O1	none (no result: HPGD block, ALDH1A1 inh)
O=C(/C=C/c1ccc(O)c(O)c1)c1ccc(O)cc1O	none (no result: HPGD block, HTT cytoprotect, HTT aggregate, JMJD2E inh, ALDH1A1 inh)
COc1ccc(CCC(C)Nc2cccc(F)c2)cc1 (centres undefined)	ALDH1A1 inh 10µM
O=C(Nc1ccc(N2CCN(c3ccc(O)cc3)CC2)cc1)Oc1ccccc1	JMJD2E inh inconclusive, ALDH1A1 inh 11µM
Cc1nnc(NC(=O)c2ccc(C)c(S(=O)(=O)N3CCOCC3)c2)s1	none
CCOc1cc2c(cc1/C=C(/C#N)c1ccc(C(=O)O)cc1)OCO2	none (no result: HPGD block)
O=S1(=O)CCN(Cc2ccc(Cl)c(C(F)(F)F)c2)CC1	none (no result: HPGD block)
CC(C)CC(=O)Nc1ccc2c(c1)OCO2	none (no result: HPGD block, HTT cytoprotect, HTT aggregate)
CCC1C(=O)NCCN1Cc1nc(-c2ccc(C)s2)oc1C (centres undefined)	JMJD2E inh inconclusive, ALDH1A1 inh inconclusive (no result: HPGD block)
C/C(CCN1CCCCc2nc(C)c(C)cc21)=N\OC[C@@H](O)[C@@H]1O[C@@H]2OC(C)(C)O[C@@H]2[C@H]1O	HTT cytoprotect inconclusive (no result: HPGD block, HTT aggregate, JMJD2E inh)
COc1ccc(OC)c(C2C(C#N)=C(N)Oc3c2c(C)nn3-c2cccc(Cl)c2)c1 (centres undefined)	HTT aggregate inconclusive, JMJD2E inh inconclusive, ALDH1A1 inh inconclusive
O=C(CCc1c[nH]c2ccccc12)NC1CC1	HPGD block 16µM, HTT cytoprotect inconclusive, HTT aggregate inconclusive
COc1ccc(NC(=O)CCCn2c(=O)c3sccc3n(Cc3ccc(C)cc3)c2=O)cc1	ALDH1A1 inh inconclusive
O=C(O)/C=C/C(=O)NC1CC1	none (no result: HPGD block)
O=C1CC(N2CCN(c3ccc(Cl)c(Cl)c3)CC2)C(=O)N1 (centres undefined)	HTT aggregate 25µM, ALDH1A1 inh inconclusive
CC(C)Cn1c(SCc2nnc(-c3cccs3)o2)nc(O)cc1=O	HPGD block 16µM
COc1ccc(NC(=O)N2CCCC2C(=O)NCc2ccc(C)cc2)cc1 (centres undefined)	none (no result: HPGD block)
COc1ccc(CN(C(=O)c2ccco2)c2ccc(C)cc2)cc1OC	ALDH1A1 inh 7.9µM
O=C(NP(=O)(N1CCOCC1)N1CCOCC1)C1=C(N2CCOCC2)/C(=C\c2ccccc2)CC1	ALDH1A1 inh 3.55µM (no result: HPGD block)
CCOC(=O)CN1C(=O)N[C@H](c2ccc(Br)cc2)C(C(C)=O)=C1C	HTT aggregate inconclusive, ALDH1A1 inh 14.1µM (no result: HTT cytoprotect)
CC1CCCC(C)N1C(=O)CSc1nnc(-c2c[nH]c3ccccc23)o1 (centres undefined)	ALDH1A1 inh 10µM

Source: PubChem
